What all share (assay): DAPPL (digital affinity profiling via proximity ligation, sequencing); 10 mM Tris-HCl pH 7.5, 50 mM NaCl, 1 mM DTT, 4% glycerol, room temperature, 30 min; GST-TFs on glutathione beads, 16-mer random dsDNA library, 0.1% formaldehyde crosslink after washing; high values mean tight binding
In one assay the target is T1, FEV (Homo sapiens, UniProt Q99581 1-238).
T1 sequence: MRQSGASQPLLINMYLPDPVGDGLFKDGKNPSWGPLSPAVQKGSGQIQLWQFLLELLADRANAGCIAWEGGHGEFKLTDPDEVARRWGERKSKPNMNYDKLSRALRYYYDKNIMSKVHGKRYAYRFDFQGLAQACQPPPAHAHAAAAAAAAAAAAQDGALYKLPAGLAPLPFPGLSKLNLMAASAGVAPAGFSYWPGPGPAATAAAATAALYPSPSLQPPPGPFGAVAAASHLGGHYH
The settings on record: protein: recombinant; tags: N-terminal GST; dsDNA, one strand shown. Put shortly: (§1)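 A tag-only sample was pooled with DNA-barcoded human transcription factors that had been expressed in yeast as GST fusions and captured on glutathione beads. The pools were incubated for 30 min at room temperature with 200 nmole of a random double-stranded 16-mer DNA library in Tris/NaCl/DTT/glycerol buffer, then washed, crosslinked with 0.1% formaldehyde, proximity-ligated (BsaI/T4 ligase, 1 h, 37 °C), PCR-amplified and sequenced on an Illumina NextSeq500. Binding signal is each hexamer's read frequency for a factor divided by its frequency for the tag-only sample.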

The next assay deals with ETV5 (Homo sapiens, UniProt P41161 1-510). Particulars: protein: recombinant; tags: N-terminal GST; dsDNA, one strand shown. Put shortly:
as §1

Another assay has as its target HSF1 (Homo sapiens, UniProt Q00613 1-529). The settings on record: protein: recombinant; tags: N-terminal GST; chain copies: 3; dsDNA, one strand shown. Put shortly: as §1
Another assay concerns the target T2, SPIC (Homo sapiens, UniProt Q8N5J4 1-248).
T2 sequence: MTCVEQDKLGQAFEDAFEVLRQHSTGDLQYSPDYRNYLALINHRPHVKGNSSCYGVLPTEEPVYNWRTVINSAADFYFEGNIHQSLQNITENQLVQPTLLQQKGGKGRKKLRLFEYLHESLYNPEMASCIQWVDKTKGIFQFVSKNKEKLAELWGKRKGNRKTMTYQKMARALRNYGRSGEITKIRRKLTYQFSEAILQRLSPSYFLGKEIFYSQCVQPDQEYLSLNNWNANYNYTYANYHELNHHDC
The settings on record: protein: recombinant; tags: N-terminal GST; dsDNA, one strand shown. Put shortly: as §1

The target of the next assay is ELF4 (Homo sapiens, UniProt Q99607 1-663). The settings on record: protein: recombinant; tags: N-terminal GST; dsDNA, one strand shown. The method in brief: as §1
A further assay concerns the target T3, ELK4 (Homo sapiens, UniProt P28324-2 1-405).
T3 sequence: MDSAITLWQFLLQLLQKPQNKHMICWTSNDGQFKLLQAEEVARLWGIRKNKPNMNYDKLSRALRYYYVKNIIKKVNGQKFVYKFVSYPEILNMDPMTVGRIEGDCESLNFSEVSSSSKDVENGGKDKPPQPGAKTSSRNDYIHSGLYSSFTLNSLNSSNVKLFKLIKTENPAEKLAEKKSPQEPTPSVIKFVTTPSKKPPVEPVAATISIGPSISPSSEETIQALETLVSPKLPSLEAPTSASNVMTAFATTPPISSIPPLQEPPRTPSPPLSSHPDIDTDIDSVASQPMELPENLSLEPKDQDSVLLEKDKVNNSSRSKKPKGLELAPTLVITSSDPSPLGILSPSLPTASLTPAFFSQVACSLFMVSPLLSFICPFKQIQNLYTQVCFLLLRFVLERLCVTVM
The settings on record: protein: recombinant; tags: N-terminal GST; dsDNA, one strand shown. The method in brief: as §1

The next assay has as its target T4, ETV2 (Homo sapiens, UniProt O00321 1-342).
T4 sequence: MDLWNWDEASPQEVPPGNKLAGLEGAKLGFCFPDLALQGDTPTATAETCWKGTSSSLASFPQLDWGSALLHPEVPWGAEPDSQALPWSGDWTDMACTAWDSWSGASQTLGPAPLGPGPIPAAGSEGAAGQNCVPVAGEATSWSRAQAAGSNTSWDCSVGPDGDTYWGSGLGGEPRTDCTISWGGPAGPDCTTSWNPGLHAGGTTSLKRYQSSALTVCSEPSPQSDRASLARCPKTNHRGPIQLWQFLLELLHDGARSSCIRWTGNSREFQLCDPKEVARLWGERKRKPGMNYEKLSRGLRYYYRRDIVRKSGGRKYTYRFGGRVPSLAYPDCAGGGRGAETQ
The settings on record: protein: recombinant; tags: N-terminal GST; dsDNA, one strand shown. Put shortly: as §1

The target of the next assay is T5, ELF3 (Homo sapiens, UniProt P78545 1-371).
T5 sequence: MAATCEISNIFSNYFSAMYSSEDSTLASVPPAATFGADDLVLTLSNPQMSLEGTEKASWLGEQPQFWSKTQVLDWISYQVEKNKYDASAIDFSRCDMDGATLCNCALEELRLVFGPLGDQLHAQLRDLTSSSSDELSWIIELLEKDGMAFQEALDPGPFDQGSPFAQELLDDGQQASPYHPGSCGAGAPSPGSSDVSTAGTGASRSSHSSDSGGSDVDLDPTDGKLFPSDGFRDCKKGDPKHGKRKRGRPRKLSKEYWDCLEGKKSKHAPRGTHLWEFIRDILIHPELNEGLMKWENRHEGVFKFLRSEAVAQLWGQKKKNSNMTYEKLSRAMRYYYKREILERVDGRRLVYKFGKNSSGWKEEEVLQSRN
The settings on record: protein: recombinant; tags: N-terminal GST; dsDNA, one strand shown. The method in brief: as §1

The target in the next assay is CRX (Homo sapiens, UniProt O43186 1-299). The settings on record: protein: recombinant; tags: N-terminal GST; dsDNA, one strand shown. The method in brief: as §1
The next assay has as its target ETV1 (Homo sapiens, UniProt P50549 1-477). The settings on record: protein: recombinant; tags: N-terminal GST; dsDNA, one strand shown. The method in brief: as §1
The target of a further assay is T6, ERF (Homo sapiens, UniProt P50548 1-548).
T6 sequence: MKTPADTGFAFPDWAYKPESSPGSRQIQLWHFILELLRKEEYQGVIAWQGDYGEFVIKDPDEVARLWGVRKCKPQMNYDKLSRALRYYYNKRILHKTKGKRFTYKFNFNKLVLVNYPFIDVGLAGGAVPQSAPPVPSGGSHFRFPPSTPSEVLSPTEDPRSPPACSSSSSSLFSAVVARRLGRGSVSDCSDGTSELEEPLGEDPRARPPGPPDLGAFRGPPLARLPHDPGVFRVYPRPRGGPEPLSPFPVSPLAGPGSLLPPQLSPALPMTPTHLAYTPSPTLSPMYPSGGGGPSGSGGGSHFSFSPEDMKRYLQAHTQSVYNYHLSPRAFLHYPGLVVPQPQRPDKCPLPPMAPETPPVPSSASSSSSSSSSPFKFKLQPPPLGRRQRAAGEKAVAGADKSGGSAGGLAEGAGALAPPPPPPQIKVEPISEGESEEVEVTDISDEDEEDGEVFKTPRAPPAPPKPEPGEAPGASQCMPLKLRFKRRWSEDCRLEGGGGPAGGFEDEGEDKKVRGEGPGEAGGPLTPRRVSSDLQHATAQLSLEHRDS
The settings on record: protein: recombinant; tags: N-terminal GST; dsDNA, one strand shown. Put shortly: as §1

The target of a further assay is T7, ETV3L (Homo sapiens, UniProt Q6ZN32 1-361).
T7 sequence: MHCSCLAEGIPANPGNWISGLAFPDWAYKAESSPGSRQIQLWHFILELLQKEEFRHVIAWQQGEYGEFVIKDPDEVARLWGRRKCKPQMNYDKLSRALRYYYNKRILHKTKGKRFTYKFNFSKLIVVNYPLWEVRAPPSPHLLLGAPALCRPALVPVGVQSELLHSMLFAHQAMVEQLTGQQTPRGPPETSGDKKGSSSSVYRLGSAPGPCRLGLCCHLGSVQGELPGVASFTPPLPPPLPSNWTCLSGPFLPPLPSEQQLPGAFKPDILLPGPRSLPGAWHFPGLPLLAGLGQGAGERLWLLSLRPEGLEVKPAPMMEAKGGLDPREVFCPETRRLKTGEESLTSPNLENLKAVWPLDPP
Particulars: protein: recombinant; tags: N-terminal GST; dsDNA, one strand shown. Put shortly: as §1

A further assay addresses T8, ETS2 (Homo sapiens, UniProt P15036 1-469).
T8 sequence: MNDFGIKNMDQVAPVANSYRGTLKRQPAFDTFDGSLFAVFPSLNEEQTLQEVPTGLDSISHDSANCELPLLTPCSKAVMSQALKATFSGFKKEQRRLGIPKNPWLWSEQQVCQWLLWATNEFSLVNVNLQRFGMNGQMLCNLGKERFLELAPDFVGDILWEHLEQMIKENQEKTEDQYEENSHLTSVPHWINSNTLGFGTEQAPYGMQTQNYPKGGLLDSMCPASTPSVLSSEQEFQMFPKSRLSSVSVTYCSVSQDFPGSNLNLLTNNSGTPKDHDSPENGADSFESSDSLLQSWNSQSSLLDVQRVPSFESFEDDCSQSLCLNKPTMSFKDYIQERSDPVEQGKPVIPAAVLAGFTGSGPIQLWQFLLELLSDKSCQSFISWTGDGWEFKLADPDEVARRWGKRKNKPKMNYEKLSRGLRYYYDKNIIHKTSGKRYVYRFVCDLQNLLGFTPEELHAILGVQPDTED
Particulars: protein: recombinant; tags: N-terminal GST; dsDNA, one strand shown. The method in brief: as §1

A further assay concerns the target T9, SPDEF (Homo sapiens, UniProt O95238 1-335).
T9 sequence: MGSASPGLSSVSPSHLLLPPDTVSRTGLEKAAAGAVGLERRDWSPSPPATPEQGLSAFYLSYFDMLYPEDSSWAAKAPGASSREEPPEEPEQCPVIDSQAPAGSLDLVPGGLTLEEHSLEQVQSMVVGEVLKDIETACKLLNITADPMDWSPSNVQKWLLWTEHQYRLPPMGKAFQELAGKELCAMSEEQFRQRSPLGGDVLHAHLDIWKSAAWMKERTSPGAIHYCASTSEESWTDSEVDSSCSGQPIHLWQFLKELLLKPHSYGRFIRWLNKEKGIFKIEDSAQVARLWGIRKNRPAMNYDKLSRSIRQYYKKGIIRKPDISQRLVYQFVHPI
The settings on record: protein: recombinant; tags: N-terminal GST; dsDNA, one strand shown. Put shortly:
as §1

For a further assay, the target named is T10, ETV7 (Homo sapiens, UniProt Q9Y603 1-341).
T10 sequence: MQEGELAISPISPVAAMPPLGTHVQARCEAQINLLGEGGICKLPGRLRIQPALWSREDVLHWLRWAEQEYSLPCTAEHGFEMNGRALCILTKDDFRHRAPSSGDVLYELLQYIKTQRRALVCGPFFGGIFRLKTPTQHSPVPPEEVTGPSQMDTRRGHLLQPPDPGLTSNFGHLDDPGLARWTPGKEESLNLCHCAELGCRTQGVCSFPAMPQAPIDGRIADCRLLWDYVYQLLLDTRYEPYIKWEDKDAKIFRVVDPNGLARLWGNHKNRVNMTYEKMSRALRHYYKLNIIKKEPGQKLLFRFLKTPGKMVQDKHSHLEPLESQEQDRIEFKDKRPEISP
The settings on record: protein: recombinant; tags: N-terminal GST; dsDNA, one strand shown. Put shortly: as §1

In a further assay the target is T11, ELF5 (Homo sapiens, UniProt Q9UKW6-2 1-255).
T11 sequence: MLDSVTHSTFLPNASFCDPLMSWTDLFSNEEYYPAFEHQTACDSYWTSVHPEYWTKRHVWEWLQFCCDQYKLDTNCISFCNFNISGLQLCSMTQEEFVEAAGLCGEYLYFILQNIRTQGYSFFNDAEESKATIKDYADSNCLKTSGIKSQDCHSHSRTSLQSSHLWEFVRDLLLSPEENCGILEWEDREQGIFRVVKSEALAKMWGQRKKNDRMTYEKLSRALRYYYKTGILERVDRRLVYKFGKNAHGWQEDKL
Particulars: protein: recombinant; tags: N-terminal GST; dsDNA, one strand shown. Put shortly:
as §1

The target in another assay is T12, ETV3 (Homo sapiens, UniProt P41162-2 1-143).
T12 sequence: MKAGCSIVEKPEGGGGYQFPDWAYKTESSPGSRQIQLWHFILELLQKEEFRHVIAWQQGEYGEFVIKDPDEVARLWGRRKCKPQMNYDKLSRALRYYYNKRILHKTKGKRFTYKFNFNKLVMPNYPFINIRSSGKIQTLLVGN
Particulars: protein: recombinant; tags: N-terminal GST; dsDNA, one strand shown. The method in brief: as §1

The target in the next assay is ETV6 (Homo sapiens, UniProt P41212 1-452). The settings on record: protein: recombinant; tags: N-terminal GST; dsDNA, one strand shown. The method in brief: as §1
Sequence of ETV6 (P41212 whole entry): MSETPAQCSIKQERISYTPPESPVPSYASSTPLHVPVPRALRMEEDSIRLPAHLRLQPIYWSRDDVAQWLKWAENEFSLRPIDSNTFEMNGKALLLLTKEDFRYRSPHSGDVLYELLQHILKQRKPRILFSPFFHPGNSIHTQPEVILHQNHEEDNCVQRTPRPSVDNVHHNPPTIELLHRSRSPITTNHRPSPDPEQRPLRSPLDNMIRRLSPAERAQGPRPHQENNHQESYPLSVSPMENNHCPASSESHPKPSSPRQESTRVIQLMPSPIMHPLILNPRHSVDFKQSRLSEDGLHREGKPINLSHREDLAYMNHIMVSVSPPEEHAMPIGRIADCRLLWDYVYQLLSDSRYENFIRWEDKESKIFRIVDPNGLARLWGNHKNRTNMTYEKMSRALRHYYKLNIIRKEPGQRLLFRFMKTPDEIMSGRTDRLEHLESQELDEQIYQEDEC

Sequence of CRX (O43186 whole entry): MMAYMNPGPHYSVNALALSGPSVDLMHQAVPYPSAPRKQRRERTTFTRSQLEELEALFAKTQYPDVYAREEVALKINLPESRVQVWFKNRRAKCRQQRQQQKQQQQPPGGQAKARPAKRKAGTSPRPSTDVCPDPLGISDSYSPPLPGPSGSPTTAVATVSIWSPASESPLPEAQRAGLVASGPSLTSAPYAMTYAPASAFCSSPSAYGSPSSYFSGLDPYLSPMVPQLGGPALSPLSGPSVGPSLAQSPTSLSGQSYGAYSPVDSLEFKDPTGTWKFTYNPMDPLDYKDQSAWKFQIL
Sequence of ETV5 (P41161 whole entry): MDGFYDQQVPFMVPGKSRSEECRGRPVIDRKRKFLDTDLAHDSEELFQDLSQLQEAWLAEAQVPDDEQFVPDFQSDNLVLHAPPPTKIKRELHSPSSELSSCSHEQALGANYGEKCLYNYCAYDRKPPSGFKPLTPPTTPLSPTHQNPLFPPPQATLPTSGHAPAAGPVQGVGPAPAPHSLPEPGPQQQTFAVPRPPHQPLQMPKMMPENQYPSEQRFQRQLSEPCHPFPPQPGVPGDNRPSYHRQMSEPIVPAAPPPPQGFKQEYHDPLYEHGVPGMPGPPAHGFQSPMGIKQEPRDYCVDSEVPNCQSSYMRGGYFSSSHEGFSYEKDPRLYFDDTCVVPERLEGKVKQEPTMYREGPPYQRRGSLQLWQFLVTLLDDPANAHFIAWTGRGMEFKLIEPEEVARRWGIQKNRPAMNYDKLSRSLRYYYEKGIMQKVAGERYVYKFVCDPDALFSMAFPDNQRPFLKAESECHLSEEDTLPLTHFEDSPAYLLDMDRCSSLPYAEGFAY
Sequence of ELF4 (Q99607 whole entry): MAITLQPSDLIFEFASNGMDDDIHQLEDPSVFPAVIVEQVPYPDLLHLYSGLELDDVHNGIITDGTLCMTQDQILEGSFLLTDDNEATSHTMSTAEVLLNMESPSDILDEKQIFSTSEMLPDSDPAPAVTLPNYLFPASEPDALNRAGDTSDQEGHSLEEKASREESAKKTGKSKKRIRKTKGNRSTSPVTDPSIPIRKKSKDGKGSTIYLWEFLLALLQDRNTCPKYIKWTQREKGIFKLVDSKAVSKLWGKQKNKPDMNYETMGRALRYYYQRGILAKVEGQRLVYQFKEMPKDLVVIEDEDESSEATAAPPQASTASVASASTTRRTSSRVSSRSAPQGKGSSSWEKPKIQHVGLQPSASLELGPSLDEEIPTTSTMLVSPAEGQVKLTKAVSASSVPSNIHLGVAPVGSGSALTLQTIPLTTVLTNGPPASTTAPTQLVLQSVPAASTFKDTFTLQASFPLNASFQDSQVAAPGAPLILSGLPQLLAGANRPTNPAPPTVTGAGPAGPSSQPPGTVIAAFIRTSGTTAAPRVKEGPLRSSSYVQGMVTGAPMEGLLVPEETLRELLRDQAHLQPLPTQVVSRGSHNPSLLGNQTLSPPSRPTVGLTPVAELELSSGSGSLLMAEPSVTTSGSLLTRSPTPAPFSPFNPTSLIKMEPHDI
Sequence of ETV1 (P50549 whole entry): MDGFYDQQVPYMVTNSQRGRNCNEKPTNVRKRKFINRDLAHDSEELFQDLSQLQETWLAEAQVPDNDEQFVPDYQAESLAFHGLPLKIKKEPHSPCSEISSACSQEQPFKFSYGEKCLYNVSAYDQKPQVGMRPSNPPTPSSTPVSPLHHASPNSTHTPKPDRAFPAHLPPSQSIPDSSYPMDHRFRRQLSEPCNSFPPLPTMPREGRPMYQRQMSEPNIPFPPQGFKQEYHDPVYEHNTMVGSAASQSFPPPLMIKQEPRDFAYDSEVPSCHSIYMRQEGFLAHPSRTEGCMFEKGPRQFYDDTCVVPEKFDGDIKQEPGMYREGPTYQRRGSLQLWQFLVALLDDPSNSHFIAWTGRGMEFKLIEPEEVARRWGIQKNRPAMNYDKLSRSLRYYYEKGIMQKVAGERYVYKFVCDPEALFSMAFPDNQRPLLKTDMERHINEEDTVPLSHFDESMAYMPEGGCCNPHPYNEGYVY
Sequence of HSF1 (Q00613 whole entry): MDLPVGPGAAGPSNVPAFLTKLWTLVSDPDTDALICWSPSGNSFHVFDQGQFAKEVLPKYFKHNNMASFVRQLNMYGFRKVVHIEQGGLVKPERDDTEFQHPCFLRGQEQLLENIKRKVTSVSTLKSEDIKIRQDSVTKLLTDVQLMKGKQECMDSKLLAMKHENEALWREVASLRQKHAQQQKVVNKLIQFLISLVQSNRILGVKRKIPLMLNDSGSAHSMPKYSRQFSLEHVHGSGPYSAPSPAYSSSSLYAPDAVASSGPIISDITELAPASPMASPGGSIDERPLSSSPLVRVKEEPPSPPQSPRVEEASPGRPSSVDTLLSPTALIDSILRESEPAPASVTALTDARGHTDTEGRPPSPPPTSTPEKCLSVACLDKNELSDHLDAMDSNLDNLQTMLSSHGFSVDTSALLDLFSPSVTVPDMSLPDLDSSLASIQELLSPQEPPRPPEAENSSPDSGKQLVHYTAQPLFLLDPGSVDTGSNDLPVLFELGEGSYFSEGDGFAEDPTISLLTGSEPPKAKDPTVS

For GATTCT, the binding signal is 1.13 fold enrichment (6-mer frequency, TF over GST control) in the assay with FEV; 1.18 fold enrichment (6-mer frequency, TF over GST control) in the assay with ETV5; 2.08 fold enrichment (6-mer frequency, TF over GST control) with HSF1; 1.11 fold enrichment (6-mer frequency, TF over GST control) with SPIC; 1.19 fold enrichment (6-mer frequency, TF over GST control) with ELF4; 1.36 fold enrichment (6-mer frequency, TF over GST control) in the assay with ELK4. In addition, the binding signal was 1.15 fold enrichment (6-mer frequency, TF over GST control) in the assay with ETV2; 1.05 fold enrichment (6-mer frequency, TF over GST control) in the assay with ELF3; 1.58 fold enrichment (6-mer frequency, TF over GST control) with CRX; 1.25 fold enrichment (6-mer frequency, TF over GST control) with ETV1; 1.13 fold enrichment (6-mer frequency, TF over GST control) with ERF; 1.17 fold enrichment (6-mer frequency, TF over GST control) in the assay with ETV3L. The binding signal with ETS2 is 1.23 fold enrichment (6-mer frequency, TF over GST control); in the assay with SPDEF, 1.09 fold enrichment (6-mer frequency, TF over GST control); with ETV7 it was 1.23 fold enrichment (6-mer frequency, TF over GST control); with ELF5 it was 1.11 fold enrichment (6-mer frequency, TF over GST control); in the assay with ETV3, 1.28 fold enrichment (6-mer frequency, TF over GST control); with ETV6, 1.19 fold enrichment (6-mer frequency, TF over GST control).

The values above are taken from PMC7862700, “An all-to-all approach to the identification of sequence-specific readers for epigenetic DNA modifications on cytosine”.
